According to PubChem BioAssay AID1159580 (chemical genetic matrix, 2015):
Where “and” joins values, the source holds several entries; their conditions need not be identical. Identical values can stand only once. Screen size: about 5,500 compounds; about 2,000 (36%) were called active. Another 18% or so got no clear call; they are omitted. Cut-off read from the data, not from the text of the source: active = normalized growth mostly below about 0.91 (no sharp cut-off); inconclusive = no clear call, values can overlap the other calls; inactive = mostly above about 0.92. The list shows a part of the results.

Experiment: chemical genetic growth profiling, strain panel (AID 1159580);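 note: tested at 20 µM; growth read once vehicle control cultures reached saturation at 30 °C; 1 = growth at the plate median or of vehicle wells; lower values mean less growth of the strain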
Conditions: S. cerevisiae deletion strains, growth OD

Measured: normalized growth

COc1ccc(-c2cc(C(F)F)nn2-c2ccc(S(N)(=O)=O)cc2)cc1F
inactive: locus YAL013W, strain DEP1, stronger effect = lower value 1 | locus YAL021C, strain ccr4, stronger effect = lower value 0.991 | locus YAL026C, strain drs2, stronger effect = lower value 1.02 | locus YAL030W, strain snc1, stronger effect = lower value 1.01 | locus YBL061C, strain skt5, stronger effect = lower value 1 | locus YBR009C, strain hhf1, stronger effect = lower value 1 | locus YBR021W, strain FUR4, stronger effect = lower value 1.02 | locus YBR023C, strain chs3, stronger effect = lower value 0.992 | locus YBR171W, strain sec66, stronger effect = lower value 1.01 | locus YBR229C, strain ROT2, stronger effect = lower value 1.01 | locus YBR231C, strain swc5, stronger effect = lower value 1.01 | locus YBR279W, strain paf1, stronger effect = lower value 1 | locus YCL011C, strain gbp2, stronger effect = lower value 1.01 | locus YCL016C, strain dcc1, stronger effect = lower value 0.992 | locus YCL029C, strain bik1, stronger effect = lower value 1.01 | locus YCL069W, strain vba3, stronger effect = lower value 1 | locus YCR088W, strain abp1, stronger effect = lower value 1 | locus YDL005C, strain med2, stronger effect = lower value 1 | locus YDL035C, strain GPR1, stronger effect = lower value 1.02 | locus YDL040C, strain nat1, stronger effect = lower value 1.01 | locus YDL074C, strain BRE1, stronger effect = lower value 0.997 | locus YDL101C, strain DUN1, stronger effect = lower value 1 | locus YDL134C, strain PPH21, stronger effect = lower value 0.994 | locus YDL185W, strain tfp1, stronger effect = lower value 1.01 | locus YDL192W, strain arf1, stronger effect = lower value 1.01 | locus YDR001C, strain nth1, stronger effect = lower value 1.02 | locus YDR069C, strain doa4, stronger effect = lower value 1.01 | locus YDR101C, strain arx1, stronger effect = lower value 1.01 | locus YDR137W, strain rgp1, stronger effect = lower value 1.04 | locus YDR150W, strain NUM1, stronger effect = lower value 0.999 | locus YDR159W, strain sac3, stronger effect = lower value 1.01 | locus YDR162C, strain NBP2, stronger effect = lower value 0.988 | locus YDR195W, strain ref2 0.988 | locus YDR297W, strain sur2, stronger effect = lower value 1.01 | locus YDR318W, strain mcm21, stronger effect = lower value 1.02 | locus YDR334W, strain swr1, stronger effect = lower value 1.02 | locus YDR335W, strain msn5, stronger effect = lower value 1 | locus YDR388W, stronger effect = lower value 1.02 | locus YDR392W, strain spt3, stronger effect = lower value 0.922 | locus YDR502C, strain sam2, stronger effect = lower value 0.996 | locus YEL003W, strain gim4, stronger effect = lower value 1 | locus YEL037C, strain rad23, stronger effect = lower value 1.01 | locus YEL061C, strain CIN8 (second series), stronger effect = lower value 1.01 | locus YEL061C, strain CIN8, stronger effect = lower value 1 | locus YER015W, strain faa2, stronger effect = lower value 0.987 | locus YER016W, strain bim1, stronger effect = lower value 1 | locus YER110C, stronger effect = lower value 1.03 | locus YER111C, strain swi4, stronger effect = lower value 0.999 | locus YER155C, strain BEM2 (second series), stronger effect = lower value 0.887 | locus YER155C, strain BEM2, stronger effect = lower value 0.998 | locus YER167W, strain BCK2, stronger effect = lower value 1.01 | locus YFR010W, strain ubp6, stronger effect = lower value 1.02 | locus YGL078C, strain dbp3, stronger effect = lower value 0.996 | locus YGL086W, strain mad1, stronger effect = lower value 1.03 | locus YGL167C, strain pmr1, stronger effect = lower value 0.999 | locus YGL173C, strain kem1, stronger effect = lower value 0.998 | locus YGL227W, strain vid30, stronger effect = lower value 1.01 | locus YGL240W, strain doc1, stronger effect = lower value 0.961 | locus YGL248W, strain PDE1, stronger effect = lower value 0.997 | locus YGL253W, strain hxk2, stronger effect = lower value 1.01 | locus YGR078C, strain PAC10, stronger effect = lower value 0.994 | locus YGR135W, strain pre9, stronger effect = lower value 0.982 | locus YGR229C, strain SMI1, stronger effect = lower value 0.989 | locus YGR252W, strain gcn5, stronger effect = lower value 1.08 | locus YHR013C, strain ard1, stronger effect = lower value 1.06 | locus YHR027C, strain rpn1, stronger effect = lower value 1.01 | locus YHR030C, strain SLT2, stronger effect = lower value 1.01 and 1.05 | locus YHR079C, strain IRE1 (second series), stronger effect = lower value 1.02 | locus YHR079C, strain IRE1, stronger effect = lower value 1.06 | locus YHR094C, strain hxt1, stronger effect = lower value 1.01 | locus YHR129C, strain ARP1, stronger effect = lower value 1 | locus YHR142W, strain chs7, stronger effect = lower value 0.999 | locus YHR200W, strain rpn10, stronger effect = lower value 1.02 | locus YIL066C, strain RNR3, stronger effect = lower value 1.01 | locus YIL073C, strain SPO22, stronger effect = lower value 1.07 | locus YIL125W, strain kgd1, stronger effect = lower value 1.01 | locus YIR030C, strain dcg1, stronger effect = lower value 1.01 | locus YJL092W, strain hpr5, stronger effect = lower value 1 | locus YJL095W, strain BCK1 (second series), stronger effect = lower value 0.997 | locus YJL095W, strain BCK1, stronger effect = lower value 0.996 and 1.02 | locus YJL115W, strain asf1, stronger effect = lower value 1.01 | locus YJL129C, strain trk1, stronger effect = lower value 0.967 | locus YJL134W, strain LCB3, stronger effect = lower value 1 | locus YJL154C, strain vps35, stronger effect = lower value 0.999 | locus YJL164C, strain tpk1, stronger effect = lower value 0.992 | locus YJL166W, strain qcr8, stronger effect = lower value 0.984 | locus YJL168C, strain set2, stronger effect = lower value 1.02 | locus YJL187C, strain SWE1 (second series), stronger effect = lower value 0.995 | locus YJL187C, strain SWE1, stronger effect = lower value 1 | locus YJR043C, strain POL32, stronger effect = lower value 1.03 | locus YJR066W, strain TOR1, stronger effect = lower value 1.01
